The list is not random: actives were taken first. Their share in the collection is about 2.2%.
beta cell repl – inducers of MIN6 beta-cell proliferation, primary screen, ATP luminescence, uHTS. 330,000 tested, 0.29% active. proliferation, % at 10 µM. MIN6 cells proliferation, ATPlite luminescence, 48 h; cells starved in 0.2% serum; 100% = growth in 10% serum;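 active = compounds whose signal lies at least 3.5 SD above the mean of all wells on their plate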
hiPSC survival – enhancers of single-cell hiPSC survival, primary screen, ATPlite luminescence. 360,000 tested, 0.044% active. survival enhancement, % at 20 µM. 100% = ROCK inhibitor wells, 0% = DMSO; in the data active = survival enhancement above about 18%;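 also: cells exposed to compounds for 16 hours before the ATP read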
Cardio protect – cardioprotection against H2O2-induced cell death, primary screen, uHTS, H9c2 cells, ATPLite luminescence; H9c2 cardiomyocytes, H2O2 injury protection, 2 h; protection from H2O2 cell death, % at 20 µM; 360,000 tested, 0.63% active; AID 588492, 2011;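 active = compounds giving at least 50% protection of heart cells from peroxide-induced death in the single-dose screen, raw or plate-pattern-corrected value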
ABCB6 inh 2 – ABCB6 transporter inhibitors, primary screen, K562-ABCB6 cells, flow cytometry, MLPCN library; AID 602162, 2011; K562-ABCB6 porphyrin accumulation, 1 h; hits give low values; ATP-binding cassette sub-family B member 6 (Homo sapiens), Q9NP58; fluorescence ratio to DMSO, % at 10 µM; 360,000 tested, 0.19% active;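 active = fluorescence ratio to DMSO below 75%, the collection mean minus 3 SD; inconclusive = too few cells collected in the well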;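 also: signal is porphyrin accumulated inside mitochondria; lower ratio means ABCB6 inhibition with less porphyrin fluorescence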
Myeloid diff MLP – induction of myeloid progenitor differentiation, primary screen, cell-based, flow cytometry, MLPCN library | AID 624256, 2012 | 360,000 tested, 1% active | ER-HoxA9 myeloid progenitors, lysozyme-GFP differentiation | calls only at 10 µM;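 active = normalized GFP-positive differentiation at or above the plate's own cutoff, the solvent-only control mean plus 3 SD; inconclusive = no clear call, values can overlap the other calls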;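 also: cells exposed to compound for four days before flow analysis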
Myeloid diff CP1 – inducers of myeloid progenitor differentiation, confirmation, cell-based, GFP/Mac1 flow cytometry, cherry pick 01; calls only; 2,300 tested, 2% active; shares compounds with Myeloid diff MLP; ER-HoxA9 myeloid progenitors, GFP/Mac1 double-positive flow; AID 651706, 2012;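 active = share of green or green-and-red cells above 9 and 9% in run 1 or 4 and 3% in run 2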
GFP autofluor – flagged as fluorescent in myeloid differentiation counter-screen; 2,300 tested, 7.4% active; fluorescence response, % (no concentration beside the values); ER-HoxA9 myeloid progenitors, no estrogen, GFP autofluorescence flow cytometry; vehicle wells 0%, positive control 100%; shares compounds with Myeloid diff MLP; AID 651707;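 active = over 5% cells positive for green fluorescent reporter, or over 2% positive for both it and APC stain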
Calls only; – = inactive; ? = inconclusive; · = not tested or not shown; + = active, no number.

SMILES | beta cell repl | hiPSC survival | Cardio protect | ABCB6 inh 2 | Myeloid diff MLP | Myeloid diff CP1 | GFP autofluor
O=C(Cc1ccc(Cl)cc1Cl)NCC1(N2CCOCC2)CCCCC1 | – | – | – | – | – | – | –
O=C(O)c1cccc(Nc2nc(-c3cccnc3)nc3ccccc23)c1 | – | – | – | – | – | · | ·
C=CCOC(=O)C1=C[C@@H](c2coc3ccccc3c2=O)C[C@@H](OCCCCO)O1 | – | – | – | – | – | – | –
CC12CCC(C(=NO)C1=NO)C2(C)C (configuration not stated) | · | – | – | – | – | · | ·
O=C(Nc1nc(-c2cccnc2)cs1)c1ccc(S(=O)(=O)N2CCOCC2)cc1 | – | – | – | – | – | – | –
COc1ccc(-n2nc(C(=O)NCC(=O)N3CCN(c4cccc(Cl)c4)CC3)c3ccccc3c2=O)c(OC)c1 | – | – | – | – | – | – | –
CC(SCc1ccccc1)C(=O)Nc1ccccc1Br (configuration not stated) | – | – | – | – | – | · | ·
CCn1c(=O)n(CC(=O)N(C)Cc2ccccc2)c(=O)c2ccccc21 | – | – | – | – | + | – | –
CC(C)(C)c1ccc(NC(=O)CC2(C(F)(F)F)OCCO2)cc1 | – | – | – | – | – | – | –
N#CC1=C(N)Oc2n[nH]c(-c3ccccc3)c2C12C(=O)Nc1ccccc12 (configuration not stated) | – | – | – | – | – | – | –
Cc1ccc(O)c(NC(=O)c2cc3nc4c(c(C(F)(F)F)n3n2)CCc2ccccc2-4)c1 | – | – | – | · | – | – | –
COc1ccc(C2/C=C\CN(C(=O)NC34CC5CC(CC(C5)C3)C4)CC(=O)N2Cc2ccc(F)cc2)cc1 (configuration not stated) | – | – | – | – | – | · | ·
Cc1[nH]n(-c2ccccc2)c(=O)c1C=Nc1cccc(F)c1 | – | – | – | – | – | · | ·
C[C@H](CO)N1C[C@H](C)[C@@H](CN(C)CC2CC2)Oc2c(NS(=O)(=O)c3ccccc3)cccc2C1=O | – | – | – | – | – | · | ·
CCC1(c2ccc(F)cc2)NC(=O)N(CC(=O)N2CCN(S(=O)(=O)c3ccc(C)cc3C)CC2)C1=O (configuration not stated) | · | – | – | – | + | – | –
CC(C)NC(=O)CC1C(=O)NCCN1CC(c1ccccc1)c1ccccc1 (configuration not stated) | – | – | – | – | – | · | ·
Cc1ccc(C)n1NC(=O)c1cccs1 | – | – | – | – | – | – | –
O=C(NCc1ccco1)c1ccc2c(=O)n(-c3ccccc3)c(=O)n(Cc3cccc(F)c3)c2c1 | – | – | – | – | + | – | –
CCCOC(=O)c1c(NC(=O)CCCn2nc([N+](=O)[O-])c(Cl)c2C)sc(C(=O)OC)c1C | – | – | – | – | – | – | –
COc1ccc(NC(=O)C[C@H]2C(=O)N(c3ccc(OC)cc3)C[C@@H]2c2ccc(Br)cc2)cc1 | · | – | – | – | – | · | ·
COC(=O)c1sc2cc(C(F)(F)F)cnc2c1-c1ccccc1 | – | – | – | – | – | · | ·
COc1ccc(Nc2nnc(SCc3cn4c(C)cccc4n3)s2)cc1 | – | – | – | – | + | – | –
O=C(Nc1ccnn1C1CCN(C/C=C/c2ccccc2)CC1)c1ccccc1Cl | – | – | – | – | – | · | ·
O=C(Nc1ccc(S(=O)(=O)N2CCCCC2)cc1)C1CCCN(C(=O)c2ccc(Cl)cc2)C1 (configuration not stated) | – | – | – | – | – | – | –
CN(C(=O)COC(=O)c1ccc[nH]c1=O)C1CCCCC1 | – | – | – | – | – | – | –
SMILES | beta cell repl | hiPSC survival | Cardio protect | ABCB6 inh 2 | Myeloid diff MLP | Myeloid diff CP1 | GFP autofluor
Cc1nc2c(oc3ccccc32)c(=O)o1 | – | – | – | – | + | – | –
CC(C)CNC(=O)c1ccccc1-c1ccccc1C(=O)O | – | – | – | – | – | – | –
Oc1[nH]c2ccccc2c1/C=N/c1nccs1 | – | – | – | – | – | – | –
CCc1ccccc1NC(=O)CNCC(=O)Nc1ccccc1CC | – | – | – | – | + | – | –
Cc1cc(S(=O)(=O)N2CCOCC2)ccc1OCC(=O)Nc1ccc(F)cc1 | – | – | – | – | – | · | ·
Cc1ccccc1Nc1nc(N)nc(CSc2n[nH]c(N)n2)n1 | – | – | – | – | + | – | –
